Measurements taken from PubChem BioAssay AID1851 (National Center for Advancing Translational Sciences (NCATS), 2009).
The campaign covered roughly 16,000 compounds. About 5,700 (36%) were called active. Inconclusive results (about 24%) are left out. The list shows a part of the results. A number with no mark means an inactive call. Calls follow the shape of the dose curve; as a rule, active = well fitted curve in the direction sought with a large enough effect; inconclusive = small, poorly fitted or top-dose-only effect, or effect the other way; inactive = no such curve, though single readings can be large or run the other way.

biological target: Cytochrome P450 1A2 (Homo sapiens) (UniProt P05177); assay: Cytochrome panel assay with activity outcomes; conditions: recombinant CYP, pro-luciferin dealkylation, luminescence, p450-cyp1a2; series mostly up to 57.1 µM; activity, negative = inhibition: at the top concentration
% is scaled to controls: 0 for no effect and ±100 for the full control effect.

Chain of Cytochrome P450 1A2 (Homo sapiens) (P05177 whole entry, looked up): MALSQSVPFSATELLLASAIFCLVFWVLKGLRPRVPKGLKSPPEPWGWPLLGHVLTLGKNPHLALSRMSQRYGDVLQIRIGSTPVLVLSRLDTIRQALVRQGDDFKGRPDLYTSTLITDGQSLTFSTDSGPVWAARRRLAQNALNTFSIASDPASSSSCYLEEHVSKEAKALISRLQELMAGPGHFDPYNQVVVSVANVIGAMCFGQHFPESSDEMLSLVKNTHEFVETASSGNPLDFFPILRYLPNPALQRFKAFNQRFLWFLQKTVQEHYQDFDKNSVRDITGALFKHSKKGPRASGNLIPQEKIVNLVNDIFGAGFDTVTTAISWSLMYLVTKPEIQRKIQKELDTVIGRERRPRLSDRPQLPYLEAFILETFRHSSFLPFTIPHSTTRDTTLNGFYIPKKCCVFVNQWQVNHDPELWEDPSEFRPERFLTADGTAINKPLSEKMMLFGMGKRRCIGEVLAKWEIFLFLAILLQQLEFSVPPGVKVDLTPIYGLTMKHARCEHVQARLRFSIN

Row | Compound | AC50 | activity, negative = inhibition
1 | Cc1cc(C)n(-c2nc(Nc3ccccc3C)nc(-n3nc(C)cc3C)n2)n1 | – | -29.6%
2 | CCOC(=O)C(=CNc1ncccc1C)C(=O)OCC | 1120 nM (active) | –
3 | Nc1c(S(N)(=O)=O)cc(S(N)(=O)=O)cc1S(N)(=O)=O | – | -11.6% [at 11.4 µM]
4 | C=CC[C@@H]1C=C[C@H](ON=C(C)C)[C@H](CO)O1 | – | 3.87% [at 11.4 µM]
5 | N#Cc1ccc(CN2CCC3(CC2)CCN(S(=O)(=O)c2ccccc2)CC3)cc1 | – | -22.8%
6 | Cc1ccc(-c2cc(C(=O)NN=C3CCCC3)c3ccccc3n2)cc1 | 15800 nM (active) | –
7 | O=C(Nc1ccc(-n2nncc2-c2ccco2)cc1)c1ccc(F)cc1 | – | -24.2%
8 | O=[N+]([O-])c1cc(Cc2cc([N+](=O)[O-])c3cccnc3c2O)c(O)c2ncccc12 | – | -31.1% [at 2.29 µM]
9 | FC(F)(F)c1nc(N2CCCC2)ncc1-c1nnnn1-c1ccccc1 | – | -21.7%
10 | CCOC(=O)C(=Cc1ccc(F)cc1)C(=O)OCC | 25100 nM (active) | –
11 | O=C(CSc1nccn1-c1ccccc1)c1ccc(Cl)cc1 | 891 nM (active) | –
12 | CCCCOC(=O)Nc1ccc(C)c(Cl)c1 | 4470 nM (active) | –
13 | CCS(=O)(=O)N1CCC(C(=O)NCc2ccc(F)cc2Cl)CC1 | – | -25.9%
14 | COc1ncc2nc(-c3cn(C)c4ccccc34)c(=O)n(C)c2n1 | 1000 nM (active) | –
15 | CC(=O)C[C@H](O)[C@@H](NC(=O)OC(C)(C)C)C(C)C | – | 0.505% [at 11.4 µM]
16 | Cc1cc(C)c(S(=O)(=O)N2CCN(c3ccc([N+](=O)[O-])c(NCC4CCCO4)c3)CC2)c(C)c1 (centres undefined) | – | -29.3%
17 | COc1ccc(NC(=O)N2CC3(CCN(C(=O)c4c(C)noc4C)CC3)C2)cc1 | – | 7.88%
18 | Cc1nc([N+](=O)[O-])c(N2CCN(C)CC2)n1Cc1ccccc1 | – | -2.13%
19 | Cc1nc2ccccn2c1/C(O)=C1\C(=O)C(=O)N(CCN2CCOCC2)C1c1cccnc1 (centres undefined) | – | -17.5%
20 | O=C(O)CCc1c2ccc(=O)c(O)c-2oc2c(O)c(O)ccc12 | – | -3.96% [at 2.29 µM]
21 | Cc1ccc(/C=C2\SC(=S)N(CCCC(=O)Nc3ccccn3)C2=O)cc1 | 10000 nM (active) | –
22 | Cc1noc(C)c1-c1nccc(N2CCN(C)CC2)n1 | 2000 nM (active) | –
23 | Cc1cccc(NC(=S)NNC(=O)CC(C)O)c1C (centres undefined) | – | -22.8%
24 | Cc1ccc(S(=O)(=O)N2CCC(C(=O)NCc3cccnc3)CC2)cc1 | – | -1.53%
25 | O=C(Nc1ccc(F)cc1Cl)c1ccc2c(=O)n3c(nc2c1)CCCCC3 | 5010 nM (active) | –

Row | Compound | AC50 | activity, negative = inhibition
26 | CO[C@@H]1COC(=O)CC=C[C@@H](C)[C@@H]2C=C[C@@H](O)[C@@H](COC(=O)C/C=C\[C@H]1C)O2 | – | -5.43% [at 11.4 µM]
27 | COc1ccc(-c2cc(C(=O)Nc3nc4c(C)cccc4s3)c3ccccc3n2)cc1OC | – | -21.2%
28 | N#Cc1ccc(C(=O)Nc2ccc(N3CCN(C(=O)c4ccco4)CC3)cc2)c(F)c1 | – | 21.3%
29 | CN(C)c1ccc(-c2nc(NCCc3cnc[nH]3)c3ccccc3n2)cc1 | 631 nM (active) | –
30 | COc1ccccc1-c1cc(NCc2ccccc2)ncn1 | 2510 nM (active) | –
31 | Cc1noc(C)c1-c1nccc(-n2ccnc2)n1 | 200 nM (active) | –
32 | O=C(N1CCOCC1)N1CCN(c2ccccc2)CC1 | – | -12.8%
33 | O=C(/C=C\c1ccc(O)c(O)c1)OCCc1ccccc1 | 1000 nM (active) | –
34 | CN(C)Cc1ccccc1-c1cc(NCc2cccs2)ncn1 | 25100 nM (active) | –
35 | CCCCCCC1CC(C)(/C(C)=N/NC(N)=O)OC1=O (centres undefined) | – | -17.7%
36 | O=C(Nc1nc(-c2ccccc2)cs1)c1cccc([N+](=O)[O-])c1 | 1410 nM (active) | –
37 | COCC(=O)N1CCC2(CC1)CN(C(=O)Nc1cccc(C#N)c1)C2 | – | 2.75%
38 | O=C(c1ccco1)N1CCN(c2cc(=O)n(C3CCCCC3)c(=O)[nH]2)CC1 | – | 1.95%
39 | CN1C(=C2C(=O)OC(C)(C)OC2=O)Sc2ccccc21 | 11200 nM (active) | –
40 | O=[N+]([O-])c1nccn1C[C@H](O)CN1CCCCC1 | – | 4.83% [at 11.4 µM]
41 | CC(C)[C@H](N)c1nnc(SC/C=C/c2ccccc2)o1 | 631 nM (active) | –
42 | Cc1cc(S(=O)(=O)NCCN(C)C)c(C)s1 | – | -1.69%
43 | C/C=C\C1=C(CO)C(=O)C2O[C@]2(CC=C(C)C)C1=O (some centres undefined) | – | -6.49% [at 11.4 µM]
44 | O=C(O)[C@H](CCc1ccccn1)c1ccccc1 | – | -12.5% [at 11.4 µM]
45 | COc1cc(/C=C\C(=O)N2CCC=CC2=O)cc(OC)c1OC | 200 nM (active) | –
46 | CCOC(=O)c1cnc(-c2ccccc2)nc1Oc1ccc(Cl)cc1 | 200 nM (active) | –
47 | O=C(O)Cc1c[nH]c2ccc(O)cc12 | – | 6.6%
48 | COc1ccc2cc3cc(C(=O)NCc4ccccn4)oc3nc2c1 | 1000 nM (active) | –
49 | CCc1nn(C)c(-c2n[nH]c(=S)n2N)c1Cl | inactive | –
